# From PubChem BioAssay (EPA / NIEHS)
# Results filed as inconclusive are left out. The source holds several records for some structures; these can differ, active in one and inactive in another. Activity calls are given as the source filed them. Rule for the calls, unless noted: active = hit-call score of the fitted dose curve at least 0.9, where 1 is the maximum; inconclusive = response in the unintended direction; inactive = score below 0.9.
# Experiments:
# [1] = molecular target: Estrogen receptor beta (Homo sapiens) (UniProt Q92731); test: OT_ER_ERbERb_1440: Odyssey Thera (OT) 24-hour HEK293T Protein-Complementation Assay for Estrogen Receptor-beta/-beta Homodimer (AID 2283380);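 note: fluorescence gain from ER beta LBD homodimer complementation read by laser scanning cytometry; scored as signal increase over DMSO baseline for both agonists and antagonists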
# Outline: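 Fluorescence increase, nuclear for agonists or whole-cell for antagonists, relative to DMSO vehicle, quantified by laser scanning cytometer after fixation and Draq5 staining. Readout from 24 h treatment of HEK293T cells carrying complementation-paired ER beta LBD (aa 310-547).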
# [2] = molecular target: Retinoic acid receptor RXR-alpha (Homo sapiens) (UniProt P19793); test: OT_NURR1_NURR1RXRa_0480: Odyssey Thera (OT) 8-hour HEK293T Protein Complementation Assay for Nurr1/retinoid X receptor (RXR) (AID 2283385)
# Outline: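 Compounds are applied to HEK293T cells carrying Nurr1 and RXRα linked to reporter fragments. After 8 h, fluorescence intensity reports heterodimer formation, with DMSO as baseline.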
# [3] = molecular target: Retinoic acid receptor RXR-alpha (Homo sapiens) (UniProt P19793); test: OT_NURR1_NURR1RXRa_1440: Odyssey Thera (OT) 24-hour HEK293T Protein Complementation Assay for Nurr1/retinoid X receptor (RXR) (AID 2283386)
# Outline: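 Measured as fluorescence from a reconstituted split reporter, this 24 h HEK293T complementation assay scores compound-induced gain of Nurr1/RXRα association relative to DMSO.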
# [4] = molecular target: Estrogen receptor (Homo sapiens) (UniProt P03372); test: OT_ERa_GFPERaERE_0480: Odyssey Thera (OT) 8-hour HeLa Transcription Induction Assay for Estrogen Receptor (AID 2283381; active = hit-call score of the fitted dose curve at least 0.9, where 1 is the maximum; inactive = score below 0.9)
# Outline: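 Cells (HeLa) receive compound; after 8 h, reporter fluorescence is imaged and quantified by high-content analysis. Gain-of-signal relative to DMSO gives the endpoint.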
# [5] = molecular target: Estrogen receptor (Homo sapiens) (UniProt P03372); test: OT_ERa_GFPERaERE_0120: Odyssey Thera (OT) 2-hour HeLa Transcription Induction Assay for Estrogen Receptor (AID 2283382)
# Outline: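 Measures ESR1 pathway reporter gain-of-signal in HeLa cells after a 2-hour treatment, detected as fluorescent protein induction by microscopy, DMSO as baseline.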
# [6] = molecular target: Bile acid receptor (Homo sapiens) (UniProt Q96RI1); test: OT_FXR_FXRSRC1_0480: Odyssey Thera (OT) 8-hour HEK293T Protein-Complementation Assay for Farnesoid X receptor/SRC-1 Co-activator (AID 2283383)
# Outline: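 Co-activator recruitment to FXR was measured in living HEK293T cells, where interaction of the two fused partners restored an active fluorescent reporter. Signal gain after 8 h treatment was referenced to DMSO.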
# [7] = molecular target: Peroxisome proliferator-activated receptor gamma (Homo sapiens) (UniProt P37231); test: OT_PPARg_PPARgSRC1_0480: Odyssey Thera (OT) 8-hour Protein-Complementation Assay for Peroxisome Proliferator-activated Receptor Gamma / SRC-1 Co-activator (AID 2283387)
# Outline: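 Read-out: 488 nm N/C fluorescence ratio from complemented Venus YFP fragments, ≥350 cells per image, gain-of-signal fitted against DMSO baseline. Fusions of PPARg/SRC-1 with IFP1/IFP2 expressed transiently in HEK293T; compounds applied 8 h.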
# [8] = molecular target: Peroxisome proliferator-activated receptor gamma (Homo sapiens) (UniProt P37231); test: OT_PPARg_PPARgSRC1_1440: Odyssey Thera (OT) 24-hour Protein-Complementation Assay for Peroxisome Proliferator-activated Receptor Gamma/ SRC-1 Co-activator (AID 2283388)
# Outline: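 HEK293T cells transiently transfected with PPARg and SRC-1 fused via (Gly4Ser)2 linker to split Venus YFP fragments (IFP1/IFP2) were dosed 24 h; fixed, Draq5-stained, imaged at 488/635 nm; nuclear/cytoplasmic fluorescence ratio scored versus DMSO baseline, gain-of-signal.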
# [9] = molecular target: Bile acid receptor (Homo sapiens) (UniProt Q96RI1); test: OT_FXR_FXRSRC1_1440: Odyssey Thera (OT) 24-hour HEK293T Protein-Complementation Assay for Farnesoid X receptor/SRC-1 Co-activator (AID 2283384)
# Outline: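 Cell-based binding reporter: interaction of FXR with SRC-1 brings reporter fragments together, giving a fluorescence signal read 24 h after dosing of HEK293T cells.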
# Estrogen receptor beta (Homo sapiens), sequence (Q92731 whole entry, looked up, the tested form may be a part): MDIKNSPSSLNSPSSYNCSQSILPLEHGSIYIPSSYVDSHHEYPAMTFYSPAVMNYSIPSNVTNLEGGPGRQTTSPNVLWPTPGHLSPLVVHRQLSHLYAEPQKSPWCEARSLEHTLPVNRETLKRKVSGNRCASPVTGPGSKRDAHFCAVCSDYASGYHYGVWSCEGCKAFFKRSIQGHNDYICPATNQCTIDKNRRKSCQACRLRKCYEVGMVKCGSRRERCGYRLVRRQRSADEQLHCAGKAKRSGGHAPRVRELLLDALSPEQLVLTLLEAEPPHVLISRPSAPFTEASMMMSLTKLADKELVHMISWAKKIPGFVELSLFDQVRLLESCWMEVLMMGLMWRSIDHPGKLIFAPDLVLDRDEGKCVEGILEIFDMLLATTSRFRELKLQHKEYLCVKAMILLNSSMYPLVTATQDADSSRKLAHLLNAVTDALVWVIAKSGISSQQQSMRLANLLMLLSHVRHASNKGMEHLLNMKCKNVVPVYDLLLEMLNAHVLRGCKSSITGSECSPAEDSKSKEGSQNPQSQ
# Estrogen receptor (Homo sapiens), sequence (P03372 whole entry, looked up): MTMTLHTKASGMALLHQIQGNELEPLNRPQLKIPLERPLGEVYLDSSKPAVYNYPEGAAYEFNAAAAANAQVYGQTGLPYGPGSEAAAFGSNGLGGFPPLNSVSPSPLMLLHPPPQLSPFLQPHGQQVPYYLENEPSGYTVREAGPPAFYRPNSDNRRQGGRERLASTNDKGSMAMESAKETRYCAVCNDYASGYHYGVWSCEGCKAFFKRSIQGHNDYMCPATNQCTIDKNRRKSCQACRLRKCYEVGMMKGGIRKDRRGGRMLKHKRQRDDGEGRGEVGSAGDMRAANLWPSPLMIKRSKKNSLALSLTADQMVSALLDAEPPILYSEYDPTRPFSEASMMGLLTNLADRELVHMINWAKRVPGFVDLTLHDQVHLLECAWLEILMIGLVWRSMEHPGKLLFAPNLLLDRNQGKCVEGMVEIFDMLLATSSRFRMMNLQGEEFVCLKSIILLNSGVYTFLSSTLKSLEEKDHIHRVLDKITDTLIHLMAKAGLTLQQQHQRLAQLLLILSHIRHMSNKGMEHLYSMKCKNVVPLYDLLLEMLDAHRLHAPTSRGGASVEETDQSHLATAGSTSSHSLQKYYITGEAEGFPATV
# Peroxisome proliferator-activated receptor gamma (Homo sapiens), sequence (P37231 whole entry, looked up, the tested form may be a part): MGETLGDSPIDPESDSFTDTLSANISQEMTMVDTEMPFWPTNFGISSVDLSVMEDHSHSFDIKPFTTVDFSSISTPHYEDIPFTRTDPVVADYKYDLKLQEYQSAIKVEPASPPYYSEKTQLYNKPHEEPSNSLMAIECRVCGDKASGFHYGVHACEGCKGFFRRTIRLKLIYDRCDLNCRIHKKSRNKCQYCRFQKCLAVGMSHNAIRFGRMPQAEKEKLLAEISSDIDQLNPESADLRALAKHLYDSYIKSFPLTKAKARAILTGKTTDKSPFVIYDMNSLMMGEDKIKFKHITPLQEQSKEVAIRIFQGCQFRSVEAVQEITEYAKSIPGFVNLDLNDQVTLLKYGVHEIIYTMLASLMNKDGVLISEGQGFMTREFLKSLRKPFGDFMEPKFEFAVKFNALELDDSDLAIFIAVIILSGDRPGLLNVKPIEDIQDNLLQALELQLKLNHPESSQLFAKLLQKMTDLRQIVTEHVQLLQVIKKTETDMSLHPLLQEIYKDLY
# Retinoic acid receptor RXR-alpha (Homo sapiens), sequence (P19793 whole entry, looked up, the tested form may be a part): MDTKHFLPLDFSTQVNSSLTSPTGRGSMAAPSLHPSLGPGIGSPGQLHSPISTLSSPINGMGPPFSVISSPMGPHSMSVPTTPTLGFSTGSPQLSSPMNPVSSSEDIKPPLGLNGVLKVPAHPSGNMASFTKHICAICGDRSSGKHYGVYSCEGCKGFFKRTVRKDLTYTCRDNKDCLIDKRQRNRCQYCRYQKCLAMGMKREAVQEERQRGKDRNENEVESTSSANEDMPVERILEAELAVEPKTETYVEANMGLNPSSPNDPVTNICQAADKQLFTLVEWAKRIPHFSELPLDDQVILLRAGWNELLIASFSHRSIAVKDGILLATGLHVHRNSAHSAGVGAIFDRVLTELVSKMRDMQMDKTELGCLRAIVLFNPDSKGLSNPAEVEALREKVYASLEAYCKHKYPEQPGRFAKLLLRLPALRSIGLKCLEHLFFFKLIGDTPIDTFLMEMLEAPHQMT
# Bile acid receptor (Homo sapiens), sequence (Q96RI1 whole entry, looked up, the tested form may be a part): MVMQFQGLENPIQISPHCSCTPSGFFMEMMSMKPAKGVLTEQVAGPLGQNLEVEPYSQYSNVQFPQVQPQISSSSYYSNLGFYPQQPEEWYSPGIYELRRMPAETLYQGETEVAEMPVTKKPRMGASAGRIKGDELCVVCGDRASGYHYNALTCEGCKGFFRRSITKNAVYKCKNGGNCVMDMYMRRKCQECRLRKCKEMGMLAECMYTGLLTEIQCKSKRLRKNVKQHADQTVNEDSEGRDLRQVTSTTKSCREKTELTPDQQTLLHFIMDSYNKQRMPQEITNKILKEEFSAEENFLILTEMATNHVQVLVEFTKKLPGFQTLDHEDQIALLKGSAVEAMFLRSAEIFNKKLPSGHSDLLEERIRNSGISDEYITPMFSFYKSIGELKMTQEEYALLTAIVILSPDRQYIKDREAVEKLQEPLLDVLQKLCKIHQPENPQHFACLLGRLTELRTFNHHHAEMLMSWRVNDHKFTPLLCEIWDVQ
smiles,measurement,setting,value
CCNc1nc(N)nc(Cl)n1,outcome,[1],inactive
same,outcome,[2],inactive
same,outcome,[3],inactive
OB(O)O,outcome,[4],inactive
same,outcome,[5],inactive
same,outcome,[6],inactive
same,outcome,[3],inactive
same,outcome,[7],inactive
same,outcome,[8],inactive
COC(=O)c1ccccc1C(=O)O,outcome,[1],inactive
same,outcome,[4],inactive
same,outcome,[5],inactive
same,outcome,[2],inactive
same,outcome,[3],inactive
same,outcome,[7],inactive
same,outcome,[8],inactive
CCOC(=O)NCCOc1ccc(Oc2ccccc2)cc1,outcome,[4],inactive
same,outcome,[5],inactive
same,AC50,[6],11.7 µM (active)
same,AC50,[9],12.1 µM (active)
same,AC50,[2],2.34 µM (active)
same,outcome,[2],inactive
same,AC50,[3],50 µM (active)
same,outcome,[3],inactive
same,outcome,[7],inactive
same,outcome,[8],inactive
O=C(O)c1ccccc1,outcome,[4],inactive
same,outcome,[5],inactive
same,outcome,[2],inactive
same,outcome,[3],inactive
same,outcome,[7],inactive
same,outcome,[8],inactive
COCCO,outcome,[4],inactive
same,outcome,[5],inactive
same,outcome,[2],inactive
same,outcome,[3],inactive
same,outcome,[7],inactive
same,outcome,[8],inactive
CCCCC(CC)COC(=O)c1ccccc1C(=O)O (centres undefined),outcome,[1],inactive
same,outcome,[2],inactive
same,outcome,[3],inactive
CCCCCCC(C)OC(=O)COc1nc(F)c(Cl)c(N)c1Cl (centres undefined),AC50,[1],72.8 µM (active)
same,AC50,[2],79.2 µM (active)
same,outcome,[2],inactive
same,outcome,[3],inactive
CCC(C)OC(=O)N1CCCCC1CCO (centres undefined),outcome,[1],inactive
same,outcome,[6],inactive
same,outcome,[9],inactive
same,outcome,[2],inactive
same,outcome,[3],inactive
same,outcome,[7],inactive
same,outcome,[8],inactive
CC(C)(C)[C@@H](O)[C@@H](Cc1ccc(Cl)cc1)n1cncn1,outcome,[1],inactive
same,outcome,[6],inactive
same,outcome,[9],inactive
same,outcome,[2],inactive
same,outcome,[7],inactive
same,outcome,[8],inactive
COc1c(Cl)ccc(Cl)c1C(=O)O,outcome,[1],inactive
same,outcome,[4],inactive
same,outcome,[5],inactive
same,outcome,[3],inactive
same,outcome,[7],inactive
same,outcome,[8],inactive
c1ccc(Nc2ccccc2)cc1,outcome,[1],inactive
same,AC50,[2],50 µM (active)
same,outcome,[3],inactive
same,outcome,[7],inactive
same,outcome,[8],inactive
